An excerpt weighted towards active compounds, which were near 4% of everything screened.
Anthrax LF inh2 = blocks Bacillus anthracis lethal factor protease | P15917 | multiplex microsphere protease cleavage assay, LF | inhibition, % at 10 µM | actives 0.12% (n = 360,000); further: plate controls were buffer without enzyme for full effect and enzyme alone for no effect
MazEF act = activators of E. coli MazEF toxin-antitoxin RNase; FAM/BHQ RNA-DNA oligo cleavage fluorescence, 5 h; P0AE70; activation, % at 20 µM; actives 0.32% (n = 350,000); in the data active means activation above about 50%
VHR inh abs = blocks human VHR1 dual specificity phosphatase | inhibition, % at 13.3 µM | AID 1654 | P51452 | actives 0.52% (n = 290,000) | recombinant VHR phosphatase, pNPP absorbance; in the data active means inhibition above about 50%
Bead autofluor = flagged as autofluorescent in microsphere protease counterscreen | fluorescence intensity (test concentration not listed) | compound autofluorescence counterscreen, microsphere flow cytometry; stronger effect = higher value | actives 3.1% (n = 360,000) | AID 624483; in the data active means fluorescence intensity above about 16000; inconclusive means no clear call, values can overlap the other calls
BoNT-A LC inh2 = BoNT A light chain protease inhibition; multiplex microsphere protease substrate cleavage, flow cytometry; inhibition, % at 10 µM; actives 0.17% (n = 360,000); further: plate controls were buffer without enzyme for full effect and enzyme alone for no effect
BoNT F protease = BoNT F light chain protease inhibition; Multiplex microsphere protease cleavage assay, flow cytometry; inhibition, % at 10 µM; actives 0.22% (n = 360,000); in the data active means inhibition above about 35%, passing the limit was not always enough; inconclusive means no clear call, values can overlap the other calls; further: plate controls were buffer without enzyme for full effect and enzyme alone for no effect
* marks the source's active call; other numbers are inactive results; ? = inconclusive; · = not tested or not shown. Unless noted, no stated cut-off is given here; in the data, active means inhibition above about 30%; inconclusive means no clear call, values can overlap the other calls; inactive means below that.

SMILES	Anthrax LF inh2	MazEF act	VHR inh abs	Bead autofluor	BoNT-A LC inh2	BoNT F protease
COc1ccc(NC(=O)C2=C(C)NC(=O)NC2c2cccc(OC)c2OC)c(OC)c1 (stereo not given)	3	-8	32	20365*	?	0
COc1ccc(C(=O)CSc2nnc(CN3CCCCC3)n2-c2ccc(F)cc2)cc1OC	2	6	5	2073	0	-28
CC(NC(=O)CCC(=O)N1CCCCCC1)c1ccccc1 (stereo not given)	-2	5	4	4180	1	36*
CCOC(=O)c1c(C)c(C(=O)N2CCCCCC2)c(C)n1C	2	6	-1	23943*	0	0
CC1(O)c2ccccc2C(=O)N1Cc1ccccc1 (stereo not given)	1	5	-3	17655*	-2	-2
O=C(Nc1ccc(Cl)cc1)N1CCCC1	-7	-6	13	22686*	0	-3
CCC(=O)N1CCc2cc(S(=O)(=O)NCCC(=O)N3CCc4ccccc4C3)ccc21	-4	10	-11	10223	0	3
CCOC(=O)[C@]12CCCC=C1N(Cc1ccc3c(c1)OCO3)C(=O)[C@H](CC(=O)NCc1cccc3ccccc13)C2	1	·	·	6152	0	1
CSc1ccccc1NC(=O)Nc1cccc(Cl)c1	-2	119*	17	23180*	0	0
Nc1cc(-c2ccncc2)c[nH]c1=O	1	-20	28	5922	0	4
O=CN1CCN(c2c([N+](=O)[O-])c(=O)oc3ccccc23)CC1	5	-13	-16	3063	0	10
COc1cccc(/C=N/n2cnnc2)c1OCc1ccccc1	-3	4	27	3399	0	-2
Cc1ccc(NC(=O)OCC(F)(F)C(F)F)cc1NC(=O)OCC(F)(F)C(F)F	-9	9	19	21692*	?	-8
Cc1ccccc1S(=O)(=O)N(C)C[C@H]1OCc2cn(nn2)CCCC(=O)N([C@@H](C)CO)C[C@@H]1C	2	·	·	4308	-1	3
O=C(COc1ccc(Cl)cc1)Nc1ccccc1Cl	8	0	54*	3081	1	?
COc1ccc(NC(=O)CCS(=O)(=O)c2cccc3nonc23)c(OC)c1	6	-1	-4	3513	4	20
CC(NC(=O)CN1CCN(c2ccccc2F)CC1)c1ccccc1 (stereo not given)	4	2	29	3737	-4	-10
O=C(NCc1ccco1)c1ccccc1NS(=O)(=O)c1ccc(Cl)s1	-2	1	31	3155	0	5
CCOC(=O)c1c(NC(=O)CC2Sc3ccc(C(F)(F)F)cc3NC2=O)sc(C)c1C (stereo not given)	-2	7	8	2516	-1	-4
Cc1ccc(N(C(=O)Cn2nnc(-c3cccs3)n2)C(C(=O)NC2CCCC2)c2ccncc2)cc1 (stereo not given)	-1	-11	48	22784*	-2	-3
Cc1nnc(SCC(=O)Nc2nsc(-c3ccccc3)n2)s1	-6	0	-16	21832*	-5	-6
Cc1[nH]c2ccccc2c1/C=C(\C#N)S(=O)(=O)c1ccccc1	-2	8	16	20697*	0	-2
CC1CCCCN1C(=O)c1ccc(C(=O)N2CCCCC2C)cc1 (stereo not given)	0	-4	14	21133*	3	4
CC(=O)Nc1ccc(NC(=S)NC(=O)c2ccc([N+](=O)[O-])cc2)cc1	0	-5	-4	6985	-1	-12
CCCOC(=O)Nc1nnc(CCC)s1	2	1	44	21272*	7	10
SMILES	Anthrax LF inh2	MazEF act	VHR inh abs	Bead autofluor	BoNT-A LC inh2	BoNT F protease
CC1(C)CC(=O)C=C(c2ccc3ccccc3c2)C1	-5	6	·	2855	0	8
CCCn1nnc(NC(=O)c2cccnc2Cl)n1	2	-1	13	3285	0	-8
C=CCOc1ccccc1/C=N/O	-2	-2	36	24314*	?	-5
COc1c(OC(C)=O)ccc(/C=C/c2ccc3ccccc3n2)c1[N+](=O)[O-]	1	-7	16	23285*	-1	-6
O=C(CN1C(=O)NC2(CCCc3ccccc32)C1=O)N1CCN(C(=O)c2ccco2)CC1 (stereo not given)	2	-3	54*	3264	0	7
COc1cccc(C(=O)Nc2ccc(NC(C)=O)cc2)c1	-4	6	4	22073*	?	-1
COc1ccc(N(C(=O)c2ccncc2)S(=O)(=O)c2ccc(Cl)cc2)cc1	-6	2	33	5294	0	3
COc1cc(C)nc(Oc2ccc(OCCOc3ccc(C)cc3)nn2)n1	-5	12	20	3156	1	-12
N#Cc1c2c(nc(N)c1-c1ccccc1)CCCCC2	1	4	36	2670	0	5
CCCn1nc(C(=O)Nc2cc(S(=O)(=O)Nc3ccc(OC)cc3)ccc2O)c2ccccc2c1=O	0	2	·	3704	0	-7
CCOc1cc2c(C#N)c(N3CCCCC3)nc(N)c2c(N)n1	-5	34	24	8838	4	7
CN(c1ccccc1C(=O)N1CCc2ccccc2C1)S(C)(=O)=O	-4	11	14	22577*	0	0
COCCNC(=O)Cn1cc(/C=C(\C#N)C(=O)NC2CC2)c2ccccc21	-2	7	-15	3779	-1	-36
CCN(CC)S(=O)(=O)c1ccc(C(=O)NCCc2cc3c(OC)ccc(OC)c3[nH]c2=O)cc1	-3	9	-16	2343	0	-8
CCCCN1C(=O)c2ccccc2C1C(=O)NC1CCCC1 (stereo not given)	-1	6	15	22700*	2	2
CCC(=O)N1CCN(c2ccc(NC(=O)c3cccs3)cc2)CC1	-3	11	9	17020*	-2	-8
Cn1cnc([N+](=O)[O-])c1Oc1cccc(O)c1	-2	-9	4	2488	-1	-5
Nc1c(S(=O)(=O)c2ccccc2)cnc2c(-c3ccc(F)cc3)cnn12	-3	11	18	15012	4	6
CC(=O)c1cn(Cc2ccc(C#N)cc2)c2ccccc12	1	-9	22	2546	0	-1
CN1CCN(C2CC(=O)N(Cc3ccc(N4CCCC4=O)cc3)C2=O)CC1 (stereo not given)	-3	9	27	8983	-1	-3
CN(CC(=O)Nc1ccccc1Br)c1ncnc2sccc12	-2	57*	-2	4398	0	1
O=C(NC1CCCC1)C1CC(c2ccc(F)cc2)=NO1 (stereo not given)	0	-6	31	23071*	-1	-5
CN=C(C)c1c(O)c2ccccc2oc1=O	-3	4	-12	9485	1	7
COc1ccc(C(=O)N2CCCC(c3nc(-c4cccs4)no3)C2)cc1 (stereo not given)	-4	-19	30	19734*	-2	-2

High-throughput results (PubChem BioAssay)
